# Assays:
# Assay in all cases: DAPPL (digital affinity profiling via proximity ligation, sequencing); 10 mM Tris-HCl pH 7.5, 50 mM NaCl, 1 mM DTT, 4% glycerol, room temperature, 30 min; GST-TFs on glutathione beads, 16-mer random dsDNA library, 0.1% formaldehyde crosslink after washing; high values mean tight binding
# Conditions in all cases: protein: recombinant; tags: N-terminal GST; dsDNA, one strand shown
# ELK1 = target: T1, ELK1 (Homo sapiens, UniProt P19419 1-428)
# T1 sequence: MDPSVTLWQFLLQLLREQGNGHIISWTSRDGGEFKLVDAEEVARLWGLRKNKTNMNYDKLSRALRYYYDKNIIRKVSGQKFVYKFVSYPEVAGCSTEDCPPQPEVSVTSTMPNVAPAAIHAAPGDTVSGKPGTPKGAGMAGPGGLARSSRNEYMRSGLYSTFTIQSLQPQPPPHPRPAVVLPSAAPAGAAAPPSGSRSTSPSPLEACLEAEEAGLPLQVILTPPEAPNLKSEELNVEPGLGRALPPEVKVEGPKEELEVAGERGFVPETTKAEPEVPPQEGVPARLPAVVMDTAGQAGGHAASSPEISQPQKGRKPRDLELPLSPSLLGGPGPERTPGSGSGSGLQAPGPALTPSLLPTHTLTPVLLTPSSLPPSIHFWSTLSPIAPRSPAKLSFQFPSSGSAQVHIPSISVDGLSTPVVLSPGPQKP
# Outline: (§1)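 GST fusions of human transcription factors were expressed in yeast and captured with glutathione beads. Once given DNA barcodes and pooled alongside a tag-only sample, they were incubated for 30 min at room temperature with 200 nmole of a random double-stranded 16-mer DNA library in Tris/NaCl/DTT/glycerol buffer, then washed, crosslinked (0.1% formaldehyde), proximity-ligated, PCR-amplified and sequenced on an Illumina NextSeq500. The binding signal of each hexamer is its read frequency for a factor divided by its frequency for the tag-only sample.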
# GABPA = target: T2, GABPA (Homo sapiens, UniProt Q06546 1-454)
# T2 sequence: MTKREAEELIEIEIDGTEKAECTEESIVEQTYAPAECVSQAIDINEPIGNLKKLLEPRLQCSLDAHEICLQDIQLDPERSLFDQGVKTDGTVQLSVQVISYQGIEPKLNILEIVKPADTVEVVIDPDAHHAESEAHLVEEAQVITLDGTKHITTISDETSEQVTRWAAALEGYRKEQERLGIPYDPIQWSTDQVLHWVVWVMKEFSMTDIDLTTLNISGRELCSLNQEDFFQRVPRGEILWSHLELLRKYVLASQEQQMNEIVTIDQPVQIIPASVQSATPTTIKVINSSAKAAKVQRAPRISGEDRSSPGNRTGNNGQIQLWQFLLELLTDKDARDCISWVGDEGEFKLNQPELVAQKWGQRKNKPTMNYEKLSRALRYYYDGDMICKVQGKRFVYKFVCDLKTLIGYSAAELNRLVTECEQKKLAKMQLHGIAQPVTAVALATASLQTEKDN
# Outline: as §1
# ERG = target: T3, ERG (Homo sapiens, UniProt P11308 1-479)
# T3 sequence: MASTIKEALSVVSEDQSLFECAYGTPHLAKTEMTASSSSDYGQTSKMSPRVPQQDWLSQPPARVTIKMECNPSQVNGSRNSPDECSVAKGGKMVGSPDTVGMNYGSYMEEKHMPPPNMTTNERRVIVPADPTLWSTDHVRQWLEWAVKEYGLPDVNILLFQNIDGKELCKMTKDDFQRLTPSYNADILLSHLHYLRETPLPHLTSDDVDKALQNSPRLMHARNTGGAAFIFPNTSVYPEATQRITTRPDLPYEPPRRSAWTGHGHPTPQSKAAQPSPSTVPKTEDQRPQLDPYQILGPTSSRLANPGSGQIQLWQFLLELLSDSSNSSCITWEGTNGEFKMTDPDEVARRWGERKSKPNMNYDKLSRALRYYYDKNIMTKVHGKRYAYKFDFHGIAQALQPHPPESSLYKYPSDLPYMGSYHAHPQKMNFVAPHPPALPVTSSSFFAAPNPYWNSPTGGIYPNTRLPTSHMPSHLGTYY
# Outline: as §1
# ELF1 = ELF1 (Homo sapiens, UniProt P32519 1-619)
# ELF1, sequence (P32519 whole entry): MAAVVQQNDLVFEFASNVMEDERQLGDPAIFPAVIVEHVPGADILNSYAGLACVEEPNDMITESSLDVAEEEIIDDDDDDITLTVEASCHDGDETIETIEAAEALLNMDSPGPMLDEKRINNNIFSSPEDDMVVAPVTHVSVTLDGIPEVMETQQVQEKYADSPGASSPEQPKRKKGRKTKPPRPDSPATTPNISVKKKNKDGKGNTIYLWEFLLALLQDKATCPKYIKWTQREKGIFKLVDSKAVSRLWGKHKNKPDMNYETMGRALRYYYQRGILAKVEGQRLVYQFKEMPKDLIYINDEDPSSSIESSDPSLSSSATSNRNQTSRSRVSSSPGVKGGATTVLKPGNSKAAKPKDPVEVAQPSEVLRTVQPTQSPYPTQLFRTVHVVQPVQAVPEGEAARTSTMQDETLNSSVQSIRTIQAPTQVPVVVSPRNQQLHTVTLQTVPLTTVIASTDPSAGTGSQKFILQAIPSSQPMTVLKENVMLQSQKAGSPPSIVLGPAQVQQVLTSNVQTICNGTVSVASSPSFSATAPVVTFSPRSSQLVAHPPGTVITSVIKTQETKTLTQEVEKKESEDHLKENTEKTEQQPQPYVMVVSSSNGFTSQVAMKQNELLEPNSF
# Outline: as §1
# EHF = target: T4, EHF (Homo sapiens, UniProt Q9NZC4 1-300)
# T4 sequence: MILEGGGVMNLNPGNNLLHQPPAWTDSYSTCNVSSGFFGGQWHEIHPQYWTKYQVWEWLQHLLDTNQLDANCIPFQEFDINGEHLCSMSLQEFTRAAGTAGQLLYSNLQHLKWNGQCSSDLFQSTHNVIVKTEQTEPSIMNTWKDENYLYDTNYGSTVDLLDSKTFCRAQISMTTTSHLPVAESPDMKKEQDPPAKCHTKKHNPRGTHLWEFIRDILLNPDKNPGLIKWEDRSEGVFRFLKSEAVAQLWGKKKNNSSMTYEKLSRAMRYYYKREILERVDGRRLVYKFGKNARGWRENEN
# Outline: as §1
# SPIB = SPIB (Homo sapiens, UniProt Q01892 1-262)
# SPIB, sequence (Q01892 whole entry): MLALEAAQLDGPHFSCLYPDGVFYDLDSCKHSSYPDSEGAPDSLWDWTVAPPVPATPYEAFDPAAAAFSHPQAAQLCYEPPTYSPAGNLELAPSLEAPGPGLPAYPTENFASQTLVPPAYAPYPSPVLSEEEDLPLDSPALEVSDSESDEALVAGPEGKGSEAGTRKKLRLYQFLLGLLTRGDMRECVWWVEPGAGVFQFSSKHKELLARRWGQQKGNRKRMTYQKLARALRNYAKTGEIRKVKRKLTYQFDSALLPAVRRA
# Outline: as §1
# ELK3 = target: T5, ELK3 (Homo sapiens, UniProt P41970 1-407)
# T5 sequence: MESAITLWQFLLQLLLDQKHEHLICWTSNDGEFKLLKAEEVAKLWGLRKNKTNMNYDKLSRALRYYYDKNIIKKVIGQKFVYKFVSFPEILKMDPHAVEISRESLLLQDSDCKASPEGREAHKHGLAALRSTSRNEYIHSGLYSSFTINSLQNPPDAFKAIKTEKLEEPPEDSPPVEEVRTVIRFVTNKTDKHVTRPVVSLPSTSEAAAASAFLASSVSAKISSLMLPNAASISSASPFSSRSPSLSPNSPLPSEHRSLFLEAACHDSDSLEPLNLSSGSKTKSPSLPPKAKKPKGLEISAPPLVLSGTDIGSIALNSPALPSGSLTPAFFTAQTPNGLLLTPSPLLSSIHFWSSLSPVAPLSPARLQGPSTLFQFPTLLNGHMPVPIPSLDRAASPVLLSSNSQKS
# Outline: as §1
# FEV = target: T6, FEV (Homo sapiens, UniProt Q99581 1-238)
# T6 sequence: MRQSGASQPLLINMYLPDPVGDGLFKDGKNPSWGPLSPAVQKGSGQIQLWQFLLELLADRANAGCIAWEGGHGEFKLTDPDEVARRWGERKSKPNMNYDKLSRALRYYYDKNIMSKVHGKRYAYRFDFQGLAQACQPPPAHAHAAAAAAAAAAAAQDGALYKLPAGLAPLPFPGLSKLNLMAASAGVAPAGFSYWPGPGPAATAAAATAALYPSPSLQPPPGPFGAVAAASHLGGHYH
# Outline: as §1
# ETV5 = ETV5 (Homo sapiens, UniProt P41161 1-510)
# ETV5, sequence (P41161 whole entry): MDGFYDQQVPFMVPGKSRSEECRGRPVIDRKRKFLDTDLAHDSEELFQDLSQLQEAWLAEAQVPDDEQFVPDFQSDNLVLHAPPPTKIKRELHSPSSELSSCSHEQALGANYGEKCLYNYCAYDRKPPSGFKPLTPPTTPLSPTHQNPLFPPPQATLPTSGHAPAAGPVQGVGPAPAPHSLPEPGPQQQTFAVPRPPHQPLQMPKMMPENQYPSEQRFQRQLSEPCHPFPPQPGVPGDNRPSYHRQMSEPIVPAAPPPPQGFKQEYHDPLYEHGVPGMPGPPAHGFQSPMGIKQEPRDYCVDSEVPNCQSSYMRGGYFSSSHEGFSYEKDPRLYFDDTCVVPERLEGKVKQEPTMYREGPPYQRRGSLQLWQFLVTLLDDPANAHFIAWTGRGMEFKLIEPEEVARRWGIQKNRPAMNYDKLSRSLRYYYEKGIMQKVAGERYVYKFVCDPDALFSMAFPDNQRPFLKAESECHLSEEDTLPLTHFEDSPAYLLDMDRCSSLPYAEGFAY
# Outline: as §1
# ELF4 = ELF4 (Homo sapiens, UniProt Q99607 1-663)
# ELF4, sequence (Q99607 whole entry): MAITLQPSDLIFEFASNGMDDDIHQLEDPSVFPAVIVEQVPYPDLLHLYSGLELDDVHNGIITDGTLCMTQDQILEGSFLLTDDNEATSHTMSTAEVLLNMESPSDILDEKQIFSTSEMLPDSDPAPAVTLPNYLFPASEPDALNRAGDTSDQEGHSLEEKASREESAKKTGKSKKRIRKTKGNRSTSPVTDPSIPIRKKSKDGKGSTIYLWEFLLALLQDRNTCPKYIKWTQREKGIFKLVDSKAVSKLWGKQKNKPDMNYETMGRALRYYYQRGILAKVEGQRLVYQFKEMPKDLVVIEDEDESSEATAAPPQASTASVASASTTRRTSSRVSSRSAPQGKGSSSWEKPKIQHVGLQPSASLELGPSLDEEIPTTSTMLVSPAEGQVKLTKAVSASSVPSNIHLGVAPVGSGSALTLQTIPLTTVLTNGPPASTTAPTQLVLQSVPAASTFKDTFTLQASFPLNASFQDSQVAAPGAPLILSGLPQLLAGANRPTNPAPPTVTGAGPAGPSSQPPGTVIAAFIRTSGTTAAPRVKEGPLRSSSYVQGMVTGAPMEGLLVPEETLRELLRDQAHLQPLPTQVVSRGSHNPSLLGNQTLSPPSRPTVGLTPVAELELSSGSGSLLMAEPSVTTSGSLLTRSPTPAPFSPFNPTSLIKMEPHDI
# Outline: as §1
sequence,measurement,setting,value
TCAAGT,binding signal,ELK1,"1.14 fold enrichment (6-mer frequency, TF over GST control)"
same,binding signal,GABPA,"1.07 fold enrichment (6-mer frequency, TF over GST control)"
same,binding signal,ERG,"1.04 fold enrichment (6-mer frequency, TF over GST control)"
same,binding signal,ELF1,"1.02 fold enrichment (6-mer frequency, TF over GST control)"
same,binding signal,EHF,"1.12 fold enrichment (6-mer frequency, TF over GST control)"
same,binding signal,SPIB,"1.08 fold enrichment (6-mer frequency, TF over GST control)"
same,binding signal,ELK3,"1.13 fold enrichment (6-mer frequency, TF over GST control)"
same,binding signal,FEV,"1.05 fold enrichment (6-mer frequency, TF over GST control)"
same,binding signal,ETV5,"1.07 fold enrichment (6-mer frequency, TF over GST control)"
same,binding signal,ELF4,"1.13 fold enrichment (6-mer frequency, TF over GST control)"
